In PubChem BioAssay (NCATS):
Inconclusive results are not listed. The source made the active and inactive calls. The call rests on the fitted dose curve; in most records, active means well fitted cell-killing curve with a large enough effect; inconclusive means small, poorly fitted or top-dose-only effect; inactive means flat fitted curve, though single readings scatter.

Test: Cell Viability - LYMP2-007 (AID 979);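 further: cells exposed to compound for 24 h before reading; nearly all actives have a fitted effect of over 60% in size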;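 on activity change, negative = cytotoxicity: 0% = DMSO only and the negative end = 92 µM tetraoctylammonium bromide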
Conditions: LYMP2-007 lymphoblastoid cell viability; series mostly up to 92.2 µM; activity change, negative = cytotoxicity: at the top concentration
Source text: NIH Chemical Genomics Center [NCGC]
NIH Molecular Libraries Screening Centers Network [MLSCN]
National Institutes of Environmental Health Sciences [NIEHS]
National Toxicology Program [NTP]
We have developed a 1536-well cell-based assay for quantitative high throughput screening (qHTS) against a number of cell lines to determine in vitro cytotoxicity of small molecules. This particular assay uses a human lymphoblastoid cell line (LYMP2-007) purchased from Coriell Institute for Medical Research.
NCGC Assay Protocol Summary:
The CellTiter-Glo luminescent cell viability assay (Promega) is a homogeneous method to measure the number of viable cells in culture. The end point readout of this assay is based on quantitation of intracellular ATP, an indicator of metabolic activity, using the luciferase reaction. Luciferase catalyzes the oxidation of beetle Luciferin to oxyluciferin and light in the presence of ATP. The luminescent signal is proportional to amount of ATP present.
Using the CellTiter-Glo luminescent cell viability assay, the amount of cellular ATP was measured in the lymphoblastoid cell line with complete culture medium following compound treatment for 24 hours. The assay was performed in opaque white Kalypsys 1536-well plates. In the screen, tetraoctylammonium bromide was used as positive control. Library compounds were measured for their ability to cause acute toxicity in the cell line, as reflected by a decrease in intracellular ATP levels, in a concentration-dependent manner. […] AC50 values were determined from concentration-response data modeled with the standard Hill equation.
qHTS protocol for CellTiter Glo lymphoblastoid cellular assay
[Step] [Parameter] [Value] [Description]
1. Reagent; 5 uL; 2500 lymphoblastoid cells/well
2. Time; 5 hr; 37 C incubation
4. Controls; 23 nL; Tetraoctylammonium bromide 6.4pM to 92 uM
5. Time; 24 hr; 37 C incubation
6. Reagent; 5 uL; CellTiter Glo reagent
7. Time; 30 min; Room Temperature
8. Detection; Luminescence; Viewlux plate reader
Keywords: cell viability, cytotoxicity, lymphoblastoid cell line, luminescence, NTPHTS, NTPHTS_NCGC, NIEHS, DSSTox, MLSMR, MLSCN, NIH Roadmap, qHTS, NCGC
Potency means the concentration at half of the fitted maximal effect.

Row | SMILES | Potency | activity change, negative = cytotoxicity
1 | C/C=C1/C(=O)C[C@H]2[C@@H]3CCC4=CC(=O)CC[C@]4(C)[C@H]3CC[C@]12C | 39.8 µM (active) | 
2 | CC(C)OCC1CO1 (stereo not given) |  | -7.98% (inactive)
3 | c1ccc2c(c1)ccc1ccccc12 |  | -11% (inactive)
4 | OCC(CO)(CBr)CBr |  | -0.386% (inactive)
5 | CCCCNCC |  | -7.83% (inactive)
6 | C1CCCNCC1 |  | 2.56% (inactive)
7 | CC/C=C/C/C=C/C/C=C/CCCCCCCC(=O)OCC | 31.6 µM (active) | 
8 | Brc1ccc(-c2ccccc2)cc1 |  | 4.58% (inactive)
9 | CCCC(=O)OC(=O)CCC |  | 2.95% (inactive)
10 | O=[N+]([O-])c1ccc(F)cc1F |  | 3.11% (inactive)
11 | COc1cc(-c2ccc(N=C=O)c(OC)c2)ccc1N=C=O |  | -5.69% (inactive)
12 | C=CC(=O)OCCCCCCOC(=O)C=C | 39.8 µM (active) | 
13 | CCCCCCc1ccc(-c2ccc(C#N)cc2)cc1 |  | -3.03% (inactive)
14 | Nc1cnn([C@@H]2O[C@H](CO)[C@@H](O)[C@H]2O)c(=O)n1 |  | 3.2% (inactive)
15 | Cc1ccc2ccc3cccc4ccc1c2c34 |  | 5.84% (inactive)
16 | O=C(O)c1ccc([N+](=O)[O-])cc1 |  | -19.3% (inactive)
17 | c1ccc(SCCSc2ccccc2)cc1 |  | -4.6% (inactive)
18 | COc1ccc([N+](=O)[O-])cc1N |  | -8.52% (inactive)
19 | C=C(C#N)C(=O)OCC |  | -13.7% (inactive)
20 | O=[N+]([O-])c1ccccc1Nc1ccccc1 |  | 5.36% (inactive)

Row | SMILES | Potency | activity change, negative = cytotoxicity
21 | CC(=O)OC1CC(C)OC(C)O1 (stereo not given) |  | -4.32% (inactive)
22 | CC1=C(/C=C/C(C)=C/C=C/C(C)=C/C=O)C(C)(C)CCC1 | 39.8 µM (active) | 
23 | CC(CCC(=O)O)(c1ccc(O)cc1)c1ccc(O)cc1 |  | 3.62% (inactive)
24 | CCOc1ccc2nc(N)sc2c1 |  | -13.6% (inactive)
25 | CCNC(=S)NCC |  | -3.99% (inactive)
26 | Cc1c(N)cccc1Cl |  | -4.1% (inactive)
27 | Nc1cc([N+](=O)[O-])ccc1O |  | -13% (inactive)
28 | Nc1ccc(N)c(Cl)c1 |  | -18.7% (inactive)
29 | Oc1cc2c(cc1O)[C@H]1c3ccc(O)c(O)c3OC[C@@]1(O)C2 | 39.8 µM (active) | 
30 | CN(C)c1ccc(Cc2ccc(N(C)C)cc2)cc1 |  | -6.33% (inactive)
31 | c1ccncc1 |  | -7.43% (inactive)
32 | c1ccc(COCc2ccccc2)cc1 |  | -12.8% (inactive)
33 | Cc1cc2nc(N)sc2cc1C |  | -11.8% (inactive)
34 | CC(C)S |  | -3.05% (inactive)
35 | NC(=O)c1ccc([N+](=O)[O-])cc1 |  | -16.1% (inactive)
36 | Cc1ccc(C(=O)O)cc1[N+](=O)[O-] |  | -6.68% (inactive)
37 | Brc1cc(Br)c(Oc2cc(Br)c(Br)cc2Br)cc1Br |  | -4.48% (inactive)
38 | C=CC1CO1 (stereo not given) |  | -8.76% (inactive)
39 | O=C1c2ccccc2C(=O)C1(O)O |  | -26.4% (inactive)
40 | O=c1[nH]ncc2ccccc12 |  | -3.48% (inactive)
